Screening results (PubChem BioAssay)
RMI-FANCM inh: blocks RMI1/RMI2 complex binding to FANCM MM2 peptide; Fluorescence polarization, RMI core complex with F-MM2 peptide; hits give low values; FP signal (polarization) at 33 µM; hit rate 0.58% among 70,000; in the data active = FP signal below about 40
* hit, by the source's call; ! = a repeat was not active. This excerpt belongs to a sample that is enriched for hits.

SMILES	RMI-FANCM inh
COc1cc(C(=O)Nc2nnc(-c3ccc4c(c3)OCO4)o2)cc(OC)c1OC	33*
CCOC(=O)c1cc(C#N)c2ccccn2c1=O	33*
CCOc1ccccc1N(Cc1nnc2n1CCCCC2)C(=O)Nc1ccc(OC)cc1	54
CCCN1CCCc2cc(CCNC(=O)C(=O)NC(C)C)ccc21	67
CC(=O)Nc1ccc(OCCCNC(=O)c2c(-c3ccccc3)noc2C)cc1	63
Cc1c(CN2CCc3ccccc3C2)sc2ccccc12	63
Nc1c(C(=O)N2CCOCC2)sc(=S)n1-c1ccccc1F	64
COc1ccc(Nc2nc(Nc3ccc(C(N)=O)cc3)nc(N3CCOCC3)n2)cc1	54
Cc1c(C(=O)N2CCN(C3c4ccccc4-c4ccccc43)CC2)cnn1-c1ccccc1	61
O=C(/C=C\c1ccco1)/C=C/c1ccc(-c2ccc(Cl)c(Cl)c2)o1	-11*
CC1(C)CC(=O)C2=C(C1)Nc1[nH]c(=S)[nH]c(=O)c1C2c1ccc2c(c1)OCO2 (stereo unspecified)	52
CC(=O)C1=CN(c2ccccc2)C=C(C(C)=O)C1c1ccccc1	19*
COc1ccc(C(=O)N2CCOC2CNC(=O)C(=O)NCc2ccccc2Cl)cc1 (stereo unspecified)	63
COc1ccc(CCNC(=O)CSc2ncnc3[nH]ncc23)cc1OC	55
COC(=O)c1sc(SC)c(C#N)c1-c1ccco1	57
COc1ccc(-c2c3c(nc4sc(C(=O)Nc5ccc(F)cc5)c(N)c24)CC(C)(C)CC3=O)cc1	70
COc1ccc(-c2ccc(=O)n(CCCC(=O)Nc3ccccc3C(N)=O)n2)cc1OC	73
O=c1cc(CN2CCOCC2)c2cc3c(cc2o1)CCC3	57
COc1ccc(CCNC(=O)Cn2cccc(-c3nc(-c4ccc(C)cc4)no3)c2=O)cc1OC	62
O=C(CCn1cnc(-c2ccccc2)c1-c1ccccc1)N/N=C\c1ccco1	56
COc1cc(OC)cc(C(=O)NCC(c2cccc3ccccc23)N(C)C)c1 (stereo unspecified)	54*
O=C(Nc1nc(CC(=O)N2CCc3ccccc3C2)cs1)c1ccc(Cl)cc1	95
CC1(C)CC(=O)C(N=Nc2ccc(SC(F)(F)F)cc2)=C(O)C1	62
OCCN/N=C\c1cc(Cl)cc(Cl)c1O	40
O=C(Nc1ccccc1)Nc1nc(CCC(=O)N2CCN(c3ccccn3)CC2)cs1	64
SMILES	RMI-FANCM inh
COc1ccc2c(C)cc(SCC(=O)c3ccc(OC)c(OC)c3)nc2c1	125
N#Cc1c(SCC(=O)c2ccc(O)c(O)c2)nc2c(c1-c1ccc(OCc3ccccc3)cc1)CCCC2	24*
O=S1(=O)CCN(Cc2cccs2)CC1	53
COc1ccc(NC(=O)NC(=O)CC#N)cc1	61
COc1ccc(-c2cc(-c3ccc(OC)cc3)c3c(N)c(C(=O)c4ccc(Cl)cc4)sc3n2)cc1	500
COc1ccc(-c2c3c(nc4sc(C(=O)Nc5ccc(Cl)cc5)c(N)c24)CC(C)(C)CC3=O)cc1	90
CC(Oc1ccc(Cl)cc1Cl)C(=O)NC1=NCCS1 (stereo unspecified)	59
CC(C)CN(C1CCS(=O)(=O)C1)S(=O)(=O)c1ccc(Cl)c([N+](=O)[O-])c1 (stereo unspecified)	53
O=C(CSc1nc2c([nH]c3ccccc32)c(=O)n1-c1ccc([N+](=O)[O-])cc1)N1CCc2ccccc21	65
O=C(Nc1nc2c(s1)Cc1ccccc1-2)c1nc2ccccc2s1	-62*
O=c1[nH]c2c(s1)C(c1ccc(Cl)cc1)C1C3CCC(C3)C1S2 (stereo unspecified)	16*
COc1ccc(CCC(=O)Nc2ccc3c(c2)N(C(=O)C(C)(C)C)CC3)cc1	67
O=C1NC(=O)C2C1C(c1ccccc1Cl)NN2Cc1ccccc1 (stereo unspecified)	55
COc1cccc2cc(C(=O)Nc3nnc(-c4ccc(SC)cc4)o3)oc12	32*
CCOC(=O)c1ccc(-c2ccc(/C=C3\SC(=O)NC3=S)o2)cc1	-42
O=C(CSc1ccc(NC(=O)C2CC2)nn1)NCc1ccc2c(c1)OCO2	101
NCC(c1ccsc1)N1CCOCC1 (stereo unspecified)	71
CS(=O)(=O)N1CCCCC1C(=O)N1CCN(c2nc3ccc(F)cc3s2)CC1 (stereo unspecified)	65
O=C(CSc1ncnc2[nH]ncc12)Nc1nc(-c2ccco2)c(-c2ccco2)s1	-3*
O=C(c1ccno1)N1CCN(C2c3ccccc3-c3ccccc32)CC1	-13*!
O=C(CS(=O)(=O)c1ccc(Cl)cc1)Nc1ccc(F)c(F)c1F	57
Cc1ccc(C)c(OCCCC(C)(C)C(=O)O)c1	12*!
COC(=O)c1sc2ccccc2c1NC(=O)c1ccc(Br)s1	85
O=C(Cc1csc(SCc2ccc(Br)cc2)n1)Nc1nccs1	21*
CCN1CCCc2cc(CCNC(=O)NC(C)(C)C)ccc21	65
SMILES	RMI-FANCM inh
CC(C)(C)[C@H](CO)N=Cc1cccc(C=N[C@H](CO)C(C)(C)C)n1	61
COC(=O)Nc1ccc(S(=O)(=O)n2cnc3ccccc32)cc1	58
Cc1ccc2oc(=O)cc(CN3CCOCC3)c2c1	63
CCCCOc1ccc(C(=O)NCCc2ccc3c(c2)CCCN3C)cc1	65
COc1ccc(-c2ccc(=O)n(CCCC(=O)NCc3cccs3)n2)cc1OC	72
CCN1CCc2c(sc(NC(=O)CCS(=O)(=O)c3ccc(C)cc3)c2C(N)=O)C1	34*
O=C(/C=C/c1ccc(Br)o1)/C=C/c1ccc(Br)o1	62
S=c1[nH]nc2ccccn12	56
COC(=O)c1sc(-c2ccccc2)cc1NC(=O)c1ccccc1I	61
O=S(=O)(c1ccc(-c2nc(-c3ccc(Cl)cc3)cs2)cc1)N1CCOCC1	50
Cn1nc2c(c1NC(=O)COc1ccccc1)CCC2	63
O=C(Cc1csc(Nc2ccc(OC(F)(F)F)cc2)n1)NCc1ccccn1	-3*
C=CCn1c(SCc2ccccc2F)nc2sc3c(c2c1=O)CCC3	57
O=C(c1ccc2nccnc2c1)N1CCCc2ccccc21	56
O=C(CCc1ccccc1)N/N=C\c1ccccc1	56
O=C1C2C3C=CC(C3)C2C(=O)N1CCN1CCN(S(=O)(=O)c2cccs2)CC1 (stereo unspecified)	65
Cc1nccnc1-c1ccnn1C(=O)c1c(C)noc1C	59
O=C(Nc1ccc(F)c(Cl)c1)C1CCN(c2ccc(-c3ccco3)nn2)CC1	74
CN(C(=O)c1ccc(=O)n(Cc2cccc(F)c2)n1)C1CCCCC1	61
Nc1c(C(=O)N/N=C\c2cccnc2)sc2nnc(-c3ccccc3)c(-c3ccccc3)c12	78
Fc1ccc(C(c2ccc(F)cc2)N2CCN(C/C=C/c3ccccc3)CC2)cc1	24*!
Oc1cccc2ccc(N3CCC(Cc4ccccc4)CC3)nc12	50
CC(=O)OC[C@H]1O[C@@H](OCc2ccccc2)[C@H](OC(C)=O)[C@@H](OC(C)=O)[C@@H]1OC(C)=O	54
COc1ccc(-c2cc(-c3ccccc3)nc(SCC(=O)NCC3CCCO3)c2C#N)cc1 (stereo unspecified)	94
CC(=O)Nc1cccc2cccnc12	55
CCCN1CCCc2cc(CCNS(=O)(=O)c3ccc(CC)cc3)ccc21	150
CCCOc1ccc(Br)cc1C1C(C(N)=O)=C(C)Nc2ncnn21 (stereo unspecified)	68
COCCN1CCCc2ccc(NS(=O)(=O)c3ccc(C(C)(C)C)cc3)cc21	61
CCC1CCCCN1S(=O)(=O)c1ccc(C(=O)Nc2nc(-c3cc4cccc(OC)c4o3)cs2)cc1 (stereo unspecified)	19*
